# Experimental data reported in PubChem BioAssay AID1460 (National Center for Advancing Translational Sciences (NCATS), 2008).
# Where “and” joins values, the source holds several entries; their conditions need not be identical. Equal entries are not always repeated. The campaign covered roughly 270,000 compounds. About 5,800 (2.1%) were called active. Where a call stands in place of a potency, no number is given. Inconclusive results (about 16%) are left out. The call rests on the fitted dose curve; in most records, active means well fitted inhibition curve with a large enough effect; inconclusive means small, poorly fitted or top-dose-only effect; inactive means flat fitted curve, though single readings scatter. Only a selection was taken, and actives are over-represented in it overall.
# Molecular target: Microtubule-associated protein tau (Homo sapiens) (UniProt P10636)
# Test: qHTS for Inhibitors of Tau Fibril Formation, Thioflavin T Binding; further: nearly all actives have a fitted effect of over 55% in size
# Conditions: recombinant tau K18 P301L (four-repeat tau fragment), heparin-induced fibrillization, ThT fluorescence; series mostly up to 57.4 µM
# How it was run: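 Heparin-induced (20 uM) aggregation of recombinant human K18 P301L tau, 15 uM unlabeled with 0.24 uM labeled, pH 7 acetate buffer, 6 hr at 37 C with compound. Fibrils quantified by 30 uM ThT fluorescence after 1 hr ambient incubation.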
# Potency means the concentration at half of the fitted maximal effect.
# Sequence of Microtubule-associated protein tau (Homo sapiens) (P10636 561-689 P618L limits assumed): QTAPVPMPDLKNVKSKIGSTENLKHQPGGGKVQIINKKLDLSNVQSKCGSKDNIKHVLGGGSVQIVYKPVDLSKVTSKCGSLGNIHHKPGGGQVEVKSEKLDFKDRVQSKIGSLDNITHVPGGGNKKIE
row,Structure (SMILES),Potency
1,Cc1ccc2nc(SCc3nnc(-c4ccccc4[N+](=O)[O-])o3)c(C#N)cc2c1,inactive
2,O=C(Cn1c[n+](CC(=O)c2ccc([N+](=O)[O-])cc2)cn1)c1ccc([N+](=O)[O-])cc1,12.6 µM (active) and 20 µM (active)
3,COC(=O)c1ccccc1NC(=O)C(Cc1ccccc1)N1Cc2ccccc2C1=O (stereo not drawn),inactive
4,CCCS(=O)(=O)N1CCC(n2c(C(F)(F)F)nc3cccnc32)CC1,inactive
5,O=C1/C(=C\c2cccnc2)CN(Cc2ccccc2)C/C1=C\c1cccnc1,14.1 µM (active)
6,CC(C)Oc1ccc(NC(=O)c2cc3ccccc3o2)cc1,inactive
7,COc1cc(/C=N\NC(=O)c2nonc2N)c(OC)cc1Br,inactive
8,CCOc1ccc(/C=N/NC(N)=S)cc1,inactive
9,Cc1ccc(NS(=O)(=O)c2ccc(C)c(NC(=O)COc3ccc4ccccc4c3)c2)c(C)c1,inactive
10,CCN(CC)C(=O)CSC(Nc1cccc(F)c1)=C(C#N)C#N,28.2 µM (active)
11,COc1ccccc1CSc1nc2ccccc2[nH]1,inactive
12,COc1ccccc1N1CCN(S(=O)(=O)CCNC(=O)COc2ccc(F)cc2)CC1,inactive
13,Nc1nc(SCc2ccccc2Cl)n[nH]1,inactive
14,CCC(Sc1nc2n[nH]c(C)c2c(=N)n1-c1ccccc1Cl)C(=O)N(CC)CC (stereo not drawn),inactive
15,CCc1nc2onc(C)c2c(=O)n1CC(=O)O,inactive
16,Cc1nc2ccc(S(=O)(=O)N(CC(=O)Nc3ccc(F)cc3)Cc3ccccc3)cc2s1,inactive
17,CCCn1c2ccccc2c2cnn(CC(=O)NCCCN3CCCCC3CC)c(=O)c21 (stereo not drawn),inactive
18,CC(C)CCNC(=O)CSc1nc2ccccc2nc1Cc1ccc(Cl)cc1,inactive
19,O=C(N/N=C/c1ccc2c(c1)OCO2)C(=O)N1CCCC1,inactive
20,Cc1cccc(NC(=O)c2sc3nc4c(c(-c5ccco5)c3c2N)CCC4)c1,7.94 µM (active)
21,COc1ccc2nc(Nc3nc4cc5c(cc4s3)OCCO5)sc2c1,3.55 µM (active)
22,COc1ccc(S(=O)(=O)c2cn(C)c3cc(N4CCCCC4)c(F)cc3c2=O)cc1,inactive
23,CCCN(CCC)C(=O)C1CCCN(c2ncnc3c2nc2n3CCCCC2)C1 (stereo not drawn),inactive
24,CC(=O)N1CCN(c2ccc(NCc3ccc(C(C)C)cc3)cc2)CC1,12.6 µM (active)
25,Oc1c(Cl)cc(Cl)c(Cl)c1Cc1c(O)c(Cl)cc(Cl)c1Cl,20 µM (active)

row,Structure (SMILES),Potency
1,O=C(Cc1ccccc1)Nc1sc2c(c1C(=O)Nc1ccc(Br)cc1)CCC2,inactive
2,COc1cc(OC)c(NC(=O)Cc2ccc(-n3c(C)nc4cccnc43)cc2)cc1Cl,inactive
3,CCC(Sc1nnc(-c2ccc(OC)cc2)c(-c2ccc(OC)cc2)n1)C(=O)NC1CCCCC1 (stereo not drawn),inactive
4,CCOc1ccc(NC(=O)c2cc(S(=O)(=O)N3CCCC3)c[nH]2)cc1,inactive
5,COc1ccc(CCNC(=O)c2cc3cccc4c3n2CC(C)S4)c(OC)c1OC (stereo not drawn),inactive
6,O=C(CNC(=O)C(c1ccccc1)c1ccccc1)N/N=C\c1ccc2c(c1)OCO2,inactive
7,Cc1ccc2c(c1)N(CC(=O)NCCCN1CCCCC1)C(=O)c1cccnc1O2,inactive
8,CCN(CC)c1ccc(NC(=O)CN2CCN(CC(=O)Nc3ccc(Cl)cc3)CC2)cc1,inactive
9,CCC(=O)Nc1c(C(=O)N2CCN(c3ccc(F)cc3)CC2)oc2ccccc12,inactive
10,Cc1ccc(Nc2nc(-c3ccc(O)cc3O)cs2)nc1,5.01 µM (active)
11,CC(=O)N1CCCc2cc(S(=O)(=O)N3CCC(C(=O)NCc4ccc(C)cc4)CC3)ccc21,inactive
12,COCCN(CCOC)C(=S)Nc1ccccc1Cl,inactive
13,CCOCCCn1c(SCC(=O)Nc2ccc(CC)cc2)nc2ccccc2c1=O,inactive
14,O=C(NC1CC(=O)N(c2ccc(F)cc2)C1)c1ccc(S(=O)(=O)N2CCCC2)cc1 (stereo not drawn),inactive
15,C=CCOc1ccc(/C=N/NC(=O)C(C)Sc2ccccn2)cc1OCC (stereo not drawn),inactive
16,CCOC(=O)C1=C(c2ccc(OC)cc2)C(=O)c2ccccc2C1=O,14.1 µM (active)
17,Cc1nc2ccccc2cc1O,inactive
18,CN=c1scc(-c2cc(OC)ccc2OC)n1/N=C/c1c(C)[nH]c2ccccc12,14.1 µM (active)
19,O=C(NCCc1ccccc1)C(=O)NCC(c1ccco1)S(=O)(=O)c1ccccc1 (stereo not drawn),inactive
20,Cc1ccnc(SCC(N)=O)n1,inactive
21,Cc1ccc(-c2nnc(SCC(=O)NCc3ccccc3)nc2-c2ccc(C)cc2)cc1,inactive
22,CN(C)/N=C/c1cc(Cl)cc([N+](=O)[O-])c1O,15.8 µM (active)
23,CCOC(=O)c1c(-c2cccc(C)c2)csc1NC(=O)c1c(-c2ccccc2)noc1C,inactive
24,COc1ccc(NS(=O)(=O)c2cc(NC(=O)/C=C/c3cc(OC)c(OC)c(OC)c3)ccc2N2CCCCC2)cc1,inactive
25,Cc1nc2ccccc2nc(=O)c1NNc1ccc([N+](=O)[O-])cc1,11.2 µM (active)

row,Structure (SMILES),Potency
1,O=C(NCc1cccnc1)C(=O)Nc1nc(-c2ccccc2)cs1,inactive
2,COc1cc(OC)nc(NC(=O)CCl)n1,inactive
3,Cc1ccc(NC(=O)Cc2ccc(NC(=O)N3CCCCc4ccccc43)cc2)cc1,inactive
4,Cc1cc(C)cc(NC(=O)c2cnc3sc(N4CCCC4)nn3c2=O)c1,inactive
5,O=C1c2ccccc2-c2ncnc3c(N4CCOCC4)cc(N4CCOCC4)c1c23,8.91 µM (active)
6,Cc1cc(C(=O)COC(=O)CCCN2C(=O)c3ccccc3C2=O)c(C)n1C,inactive
7,O=C(Nc1cccc2ncccc12)C(Cl)(Cl)Cl,inactive
8,Cc1ccc(NC(=O)CN2CCC(C(N)=O)CC2)cc1[N+](=O)[O-],inactive
9,O=C(N/N=C/c1ccc2c(c1)OCO2)c1ccc(Cn2cc([N+](=O)[O-])cn2)o1,inactive
10,CCS(=O)(=O)N1CCc2cc(C(=O)NCc3ccc(C)cc3)ccc21,inactive
11,COc1ccc(-n2c(SCC(=O)Nc3ccc(Cl)c(C)c3)nc3n[nH]c(C)c3c2=N)cc1,inactive
12,O=[N+]([O-])c1ccc(N/N=C/c2ccccc2)cc1,3.55 µM (active)
13,CNc1ccc(-c2nc(-c3ccccc3C)no2)cc1[N+](=O)[O-],inactive
14,Cc1[nH]c2ccccc2c1/C=N\NC(=O)Cn1nnc(-c2ccccc2)n1,inactive
15,O=C(Nc1ccccc1)Nc1ccccc1C(=O)NCc1ccco1,inactive
16,COc1ccc(NC(C)=O)cc1NC(=O)CN1CCN(c2ccc(F)cc2)CC1,inactive
17,O=C(NCc1ccccc1)c1ccc2c(c1)nc1n2CCCCC1,inactive
18,O=C(NCc1ccccc1)c1cccc(NC(=O)N2CCSc3ncccc32)c1,inactive
19,CCOc1ccc2cc(C#N)c(SCC(=O)OC)nc2c1,3.16 µM (active)
20,COc1cccc(N2CCN(S(=O)(=O)c3ccc4c(c3)CCCN4C(C)=O)CC2)c1,inactive
21,CCOC(=O)c1ccc(CN(Cc2ccccc2)S(=O)(=O)c2ccc(Cl)cc2)cc1,inactive
22,O=C(Cn1ncn2nc(-c3cccs3)cc2c1=O)NCc1cccc(Br)c1,inactive
23,O=C(CSc1nnc(-c2ccccc2F)o1)Nc1cccc(C(F)(F)F)c1,inactive
24,CCCCN(CC)CCCNC(=O)c1nn(C)c2c1CSc1ccccc1-2,inactive
25,CCOc1ccc(C(NC(=O)c2cc(OC)c(OC)c(OC)c2)c2cc(Cl)c3cccnc3c2O)cc1 (stereo not drawn),inactive

row,Structure (SMILES),Potency
1,COc1ccc(-c2csc(NC(=O)CCCc3cccs3)n2)cc1,inactive
2,COc1ccc2c(c1)C(C)=CC(C)(C)N2C(=O)Nc1ccccc1,28.2 µM (active)
3,Cc1ccc(Nc2c(-c3ccc(C)s3)nc3ccccn23)cc1,inactive
4,COc1ccc(-c2nc3ccc(C(=O)NCc4ccc(C)cc4)cc3nc2-c2ccc(OC)cc2)cc1,inactive
5,O=C(NCC(c1cccnc1)N1CCc2ccccc21)c1cccc(C(F)(F)F)c1 (stereo not drawn),inactive
6,Cc1ccc(-c2cn3c(n2)sc2cc(C(=O)NCCCc4ccccc4)ccc23)cc1,inactive
7,O=c1[nH]c2c(c(=O)n1Cc1ccccc1)CCC2,inactive
8,COc1ccccc1N=Cc1c(O)c2ccccc2oc1=O,inactive
9,O=[N+]([O-])c1cc(S(=O)(=O)Nc2cccc(Cl)c2)ccc1N=Nc1c(O)[nH]c2ccccc12,10 µM (active)
10,CN(C)c1ccc(/C=C/C(=O)c2ccc(C(C)(C)C)cc2)cc1[N+](=O)[O-],inactive
11,COc1ccccc1CNC(=O)c1ccc(-n2c(C)cc3c2CCCC3)cc1,inactive
12,CC(C)(C)OC(=O)N1CCC(c2c(C(=O)N3CCc4ccccc4C3)cnn2-c2ccc(F)cc2)CC1,inactive
13,CCCS(=O)(=O)c1ncc(Cl)c(C(=O)Nc2scc(-c3ccccc3)c2C(=O)OCC)n1,7.94 µM (active)
14,CCCC(=O)Nc1ccc(C(=O)NCCCn2ccnc2)cc1,inactive
15,Cc1cc(-c2ccc(/C=N/n3cnnc3)o2)c([N+](=O)[O-])cc1C,inactive
16,N#Cc1c(NC(=O)CCCl)sc2c1CCCCC2,inactive
17,CCCOc1ccc(Cn2c(O)cc(=O)[nH]c2=O)cc1,25.1 µM (active)
18,CCCOc1ccc(N2CC(C(=O)Nc3ccccn3)CC2=O)cc1 (stereo not drawn),inactive
19,Cc1nn(-c2ccc(F)cc2)c(-n2cccc2)c1C(=O)N1CCN(c2ccccc2)CC1,inactive
20,CCCCNC(=S)NNC(=O)c1cc(C)on1,inactive
21,CN(C)c1ccc(-n2cccc2/C=C2/SC(=Nc3ccc(F)cc3)NC2=O)cc1,inactive
22,Cc1cc(OC(C)C(=O)Nc2sc3c(c2C(N)=O)CCCC3)ccc1Cl (stereo not drawn),inactive
23,CC(CNC(=O)c1nnc(Cc2cccc(F)c2)o1)c1ccccc1 (stereo not drawn),inactive
